Compound in this assay: C#CCNC(=O)CCSSCCC(=O)NCCc1ccc(C=O)c(C=O)c1
Description: lysine labeling ratio R10:1 (500 µM / 50 µM probe), SILAC-ABPP in living cells; higher = lower intrinsic lysine reactivity toward the probe, active = 2 or less. The note with it: HeLa; probe concentrations 500 vs 50 µM. The procedure, abridged:
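For each lysine, R is the median over forward and reverse replicates of the filtered median MS1 peptide ratio of high probe to low probe. The probe, an alkyne-tagged, disulfide-linked lysine probe, was given at 500 µM or 50 µM to living SILAC light and heavy HeLa cells in PBS at room temperature, with label swaps. Values are capped at 20.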

Sequence of UniProt P35579 (P35579 whole entry): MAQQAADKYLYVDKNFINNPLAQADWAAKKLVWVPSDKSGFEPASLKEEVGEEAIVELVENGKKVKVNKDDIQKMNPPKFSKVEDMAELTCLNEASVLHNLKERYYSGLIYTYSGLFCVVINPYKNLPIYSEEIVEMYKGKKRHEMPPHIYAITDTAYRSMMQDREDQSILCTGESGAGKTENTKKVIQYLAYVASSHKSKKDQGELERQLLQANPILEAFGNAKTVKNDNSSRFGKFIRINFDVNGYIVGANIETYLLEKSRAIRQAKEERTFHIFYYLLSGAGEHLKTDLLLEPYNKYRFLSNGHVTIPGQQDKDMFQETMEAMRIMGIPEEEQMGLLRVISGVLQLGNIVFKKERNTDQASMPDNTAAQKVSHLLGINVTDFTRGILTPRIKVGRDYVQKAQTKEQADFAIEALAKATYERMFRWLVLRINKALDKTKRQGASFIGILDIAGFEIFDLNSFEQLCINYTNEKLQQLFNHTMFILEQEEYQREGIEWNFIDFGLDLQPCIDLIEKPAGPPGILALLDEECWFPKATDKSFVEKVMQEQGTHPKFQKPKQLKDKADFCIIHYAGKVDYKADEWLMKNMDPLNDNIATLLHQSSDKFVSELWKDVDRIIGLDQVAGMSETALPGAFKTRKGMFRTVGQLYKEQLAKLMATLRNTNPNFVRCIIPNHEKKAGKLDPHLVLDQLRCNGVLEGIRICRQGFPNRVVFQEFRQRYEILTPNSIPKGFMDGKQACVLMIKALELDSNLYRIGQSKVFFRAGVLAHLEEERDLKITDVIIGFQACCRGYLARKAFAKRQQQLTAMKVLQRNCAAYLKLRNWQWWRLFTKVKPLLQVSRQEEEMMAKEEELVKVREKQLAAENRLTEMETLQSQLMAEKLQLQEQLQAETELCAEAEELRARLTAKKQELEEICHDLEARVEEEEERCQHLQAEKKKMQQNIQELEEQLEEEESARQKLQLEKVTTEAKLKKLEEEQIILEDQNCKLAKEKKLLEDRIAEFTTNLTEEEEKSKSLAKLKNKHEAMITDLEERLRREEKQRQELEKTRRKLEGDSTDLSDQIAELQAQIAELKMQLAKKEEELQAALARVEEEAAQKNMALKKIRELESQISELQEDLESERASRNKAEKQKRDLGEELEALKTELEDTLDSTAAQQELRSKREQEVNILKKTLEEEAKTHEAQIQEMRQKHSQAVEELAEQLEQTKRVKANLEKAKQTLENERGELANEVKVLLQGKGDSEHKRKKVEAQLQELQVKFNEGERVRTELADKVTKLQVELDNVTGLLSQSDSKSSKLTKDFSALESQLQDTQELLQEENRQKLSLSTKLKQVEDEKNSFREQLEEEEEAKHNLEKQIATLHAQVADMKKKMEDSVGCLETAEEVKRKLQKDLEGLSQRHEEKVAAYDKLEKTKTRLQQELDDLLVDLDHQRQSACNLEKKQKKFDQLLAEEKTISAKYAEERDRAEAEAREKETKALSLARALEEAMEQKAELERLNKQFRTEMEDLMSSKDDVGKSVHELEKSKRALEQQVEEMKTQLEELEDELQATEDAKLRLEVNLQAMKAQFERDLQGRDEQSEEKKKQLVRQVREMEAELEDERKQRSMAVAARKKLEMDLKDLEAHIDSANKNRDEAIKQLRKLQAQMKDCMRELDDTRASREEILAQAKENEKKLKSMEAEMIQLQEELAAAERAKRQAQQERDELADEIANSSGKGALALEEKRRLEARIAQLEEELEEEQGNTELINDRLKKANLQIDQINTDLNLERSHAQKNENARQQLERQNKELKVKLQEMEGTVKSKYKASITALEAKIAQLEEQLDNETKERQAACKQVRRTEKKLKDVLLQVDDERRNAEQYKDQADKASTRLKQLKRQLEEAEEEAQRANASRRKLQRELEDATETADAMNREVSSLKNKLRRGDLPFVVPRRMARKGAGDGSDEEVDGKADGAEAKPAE
Sequence of UniProt O43865 (O43865 whole entry): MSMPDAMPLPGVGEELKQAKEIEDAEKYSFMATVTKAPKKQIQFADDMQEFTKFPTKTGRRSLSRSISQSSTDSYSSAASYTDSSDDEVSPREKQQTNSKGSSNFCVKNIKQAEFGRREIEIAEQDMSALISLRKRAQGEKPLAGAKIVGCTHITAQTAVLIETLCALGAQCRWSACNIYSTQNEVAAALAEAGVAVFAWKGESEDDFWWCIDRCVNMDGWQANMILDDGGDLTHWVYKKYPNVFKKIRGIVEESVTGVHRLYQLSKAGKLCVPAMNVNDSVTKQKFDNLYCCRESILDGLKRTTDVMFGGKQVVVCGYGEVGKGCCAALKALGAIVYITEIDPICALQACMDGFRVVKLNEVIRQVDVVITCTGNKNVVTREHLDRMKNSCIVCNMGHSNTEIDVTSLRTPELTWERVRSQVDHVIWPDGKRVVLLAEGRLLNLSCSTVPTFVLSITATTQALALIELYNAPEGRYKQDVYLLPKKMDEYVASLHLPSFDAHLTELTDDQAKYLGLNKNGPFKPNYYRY
Sequence of UniProt P30101 (P30101 whole entry): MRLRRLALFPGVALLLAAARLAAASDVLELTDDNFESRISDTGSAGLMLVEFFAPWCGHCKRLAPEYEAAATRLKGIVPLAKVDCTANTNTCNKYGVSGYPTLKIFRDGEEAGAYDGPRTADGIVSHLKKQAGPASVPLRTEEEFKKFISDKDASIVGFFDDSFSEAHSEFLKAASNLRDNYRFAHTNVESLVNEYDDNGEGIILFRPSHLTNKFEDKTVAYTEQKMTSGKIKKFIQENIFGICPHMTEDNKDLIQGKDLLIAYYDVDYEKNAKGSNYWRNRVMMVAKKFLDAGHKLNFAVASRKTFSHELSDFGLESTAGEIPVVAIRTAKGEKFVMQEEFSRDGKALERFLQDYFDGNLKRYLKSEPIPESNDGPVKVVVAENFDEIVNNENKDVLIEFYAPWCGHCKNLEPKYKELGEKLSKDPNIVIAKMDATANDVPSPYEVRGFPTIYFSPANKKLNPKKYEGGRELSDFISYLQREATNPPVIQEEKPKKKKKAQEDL
Sequence of UniProt P27348 (P27348 whole entry): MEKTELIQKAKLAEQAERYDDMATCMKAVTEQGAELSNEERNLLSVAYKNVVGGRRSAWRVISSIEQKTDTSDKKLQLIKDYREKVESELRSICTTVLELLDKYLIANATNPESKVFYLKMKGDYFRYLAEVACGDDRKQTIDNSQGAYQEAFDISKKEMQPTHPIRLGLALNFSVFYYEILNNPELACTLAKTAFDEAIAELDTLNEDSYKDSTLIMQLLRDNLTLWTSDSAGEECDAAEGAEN
Sequence of UniProt P05556 (P05556 whole entry): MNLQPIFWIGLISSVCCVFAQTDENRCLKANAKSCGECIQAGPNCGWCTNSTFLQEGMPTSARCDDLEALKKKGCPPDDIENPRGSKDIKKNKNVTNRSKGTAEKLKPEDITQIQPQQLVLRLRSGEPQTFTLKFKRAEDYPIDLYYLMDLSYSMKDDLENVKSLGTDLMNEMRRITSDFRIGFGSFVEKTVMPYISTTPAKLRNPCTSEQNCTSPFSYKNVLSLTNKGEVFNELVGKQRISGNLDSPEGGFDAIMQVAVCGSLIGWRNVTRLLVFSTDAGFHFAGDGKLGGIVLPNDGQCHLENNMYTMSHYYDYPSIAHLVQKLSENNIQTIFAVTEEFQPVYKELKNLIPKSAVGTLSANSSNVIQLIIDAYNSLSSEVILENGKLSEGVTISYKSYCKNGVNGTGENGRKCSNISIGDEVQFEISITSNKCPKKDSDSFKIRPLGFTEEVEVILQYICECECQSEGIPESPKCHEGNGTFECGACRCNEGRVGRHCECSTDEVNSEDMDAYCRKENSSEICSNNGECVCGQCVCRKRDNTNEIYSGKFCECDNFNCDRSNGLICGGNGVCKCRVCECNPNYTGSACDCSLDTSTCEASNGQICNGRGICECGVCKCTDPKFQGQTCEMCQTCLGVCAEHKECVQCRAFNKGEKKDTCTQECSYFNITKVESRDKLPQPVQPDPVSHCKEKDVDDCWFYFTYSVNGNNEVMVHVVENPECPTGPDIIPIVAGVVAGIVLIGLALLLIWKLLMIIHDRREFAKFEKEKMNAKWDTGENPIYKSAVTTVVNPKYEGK
Sequence of UniProt Q02978 (Q02978 whole entry): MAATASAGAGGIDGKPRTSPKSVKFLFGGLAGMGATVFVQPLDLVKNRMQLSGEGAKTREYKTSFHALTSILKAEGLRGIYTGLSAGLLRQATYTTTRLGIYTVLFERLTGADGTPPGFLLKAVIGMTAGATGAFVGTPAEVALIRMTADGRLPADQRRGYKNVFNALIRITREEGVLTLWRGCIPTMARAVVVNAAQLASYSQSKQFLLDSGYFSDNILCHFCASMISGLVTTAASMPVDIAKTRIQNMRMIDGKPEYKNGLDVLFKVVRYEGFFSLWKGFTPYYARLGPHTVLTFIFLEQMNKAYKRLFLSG
Sequence of UniProt P08670 (P08670 whole entry): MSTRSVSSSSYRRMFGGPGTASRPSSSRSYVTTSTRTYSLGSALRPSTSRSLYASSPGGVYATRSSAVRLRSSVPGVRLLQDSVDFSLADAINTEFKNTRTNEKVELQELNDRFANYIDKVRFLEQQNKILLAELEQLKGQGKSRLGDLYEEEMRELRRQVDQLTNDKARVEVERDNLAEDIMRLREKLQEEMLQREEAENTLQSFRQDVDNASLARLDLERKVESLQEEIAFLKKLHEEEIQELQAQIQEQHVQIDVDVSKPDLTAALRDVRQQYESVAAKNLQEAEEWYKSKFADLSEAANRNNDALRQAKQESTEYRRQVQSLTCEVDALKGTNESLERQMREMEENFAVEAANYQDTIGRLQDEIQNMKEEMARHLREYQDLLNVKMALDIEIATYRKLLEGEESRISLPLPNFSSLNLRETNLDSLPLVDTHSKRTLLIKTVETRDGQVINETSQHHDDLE
Sequence of UniProt P52565 (P52565 whole entry): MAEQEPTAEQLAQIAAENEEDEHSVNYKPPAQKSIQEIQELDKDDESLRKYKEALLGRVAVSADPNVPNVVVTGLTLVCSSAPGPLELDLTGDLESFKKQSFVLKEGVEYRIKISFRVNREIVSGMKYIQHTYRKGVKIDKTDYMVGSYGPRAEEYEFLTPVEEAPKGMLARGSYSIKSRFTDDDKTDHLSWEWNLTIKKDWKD

For “RDX (lysine site: K556) (UniProt P35241)”, the “lysine labeling ratio R10:1” value is 1.52 (active).
The figure for “LAMB1 (lysine site: K158) (UniProt P07942)” is 1.78 (active); for UniProt O43865 (lysine site: K302) it is 1.25 (active).
The figure for “MARS (lysine site: K726) (UniProt P56192)” is 0.748 (active); for “PDIA3 (lysine site: K362) (UniProt P30101)” it is 2.15 (inactive).
The figure for “FN1 (lysine site: K2354) (UniProt P02751)” is 6.78 (inactive); for TKT (lysine site: K59) (UniProt P29401) it is 4.48 (inactive).
Take “IARS (lysine site: K641) (UniProt P41252)”: the “lysine labeling ratio R10:1” value is 1.71 (active).
For “ARHGDIA (lysine site: K178) (UniProt P52565)”, the “lysine labeling ratio R10:1” value was 3.53 (inactive).
The figure for “SLC25A11 (lysine site: K57) (UniProt Q02978)” is 1.95 (active); for “HNRNPA1 (lysine site: K8) (UniProt P09651)” it is 4.27 (inactive).
The figure for “MYH9 (lysine site: K856) (UniProt P35579)” is 2.68 (inactive); for “ITGB1 (lysine site: K100) (UniProt P05556)” it is 10.5 (inactive).
The figure for “MYH9 (lysine site: K1724) (UniProt P35579)” is 1.66 (active).
With UniProt P09758 (lysine site: K138), the “lysine labeling ratio R10:1” value was 5.06 (inactive).
The figure for “VIM (lysine site: K168) (UniProt P08670)” is 3.85 (inactive); for “YWHAQ (lysine site: K85) (UniProt P27348)” it is 4.79 (inactive).

Values taken from the supplement of paper PMC11001985.
